# Results taken from the supplement of paper PMC6555819.
# System: PPARg:RXRa 270nM:90nM, anti-RXR (NR concentration 270 nM, RXRa partner concentration 90 nM)
# Assay: PBM binding z-score (relative to random genomic background probes); higher = stronger binding; sequences stand for … in GC…GCGATTGACAGCGTAGAATGAAGG
# How it was run: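 Custom Agilent 4×180K protein-binding microarrays carried double-stranded probes. Their 34-nt variable regions held direct-repeat seeds, single-nucleotide variants, half-site ablations and random human genomic background sequences. Arrays were incubated 1 h with ligand-free nuclear receptor dimers in PBS pH 7.4, 2% milk, 0.02% Triton X-100, 1 mM DTT, 0.2 mg/mL BSA and 0.4 mg/ml salmon testes DNA. Antibodies against each partner (one per run) detected binding, and scanned fluorescence was regression-normalized. Binding z-scores use random background probes as reference.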
row,Sequence,PBM binding z-score
1,AATACAGGGTCATCTTAGGCCAGAGTACGCACAG,5.79
2,TATCAAAGTTCAAAGGTAACGTAAGTATCCACAC,6.03
3,ATCGAAAGGTCCAAGGTGAGTATACCCACCCGAA,0.802
4,TACCCTAGGTCATTGGGCCAGTATAGTACGCATC,4.04
5,AGAATGGGGTTACCAAAGATCAGGGAAACGCTTG,4.32
6,AATACAGGGTGACTAGGCCAGAGTAGGTACGAAT,2.06
7,GTTACAGGGTCAAGGCCAGAGTACGCGTATTGAT,5.66
8,ATATGTAGGATAGCTGGGGTCATTCAGACTAGGC,3.01
9,TACCCTAGGTCATTCAGGGGCCAGTATAGAAAGC,2.63
10,CCTACTGGACCAAGGTCATTGATCAGTCAAAGCA,2.77
11,AGTCAAAGTTCATCTAGGTAACATAAGATATGCT,6.54
12,GCATATAGGTAATACAAGGTCAAAGTCCGATTGT,3.32
13,CGTCCAAGGTCAATGCTAGATCAGTGAAAGCATT,4.19
14,CCTACTGGGCCATTCAGAGGGCATTGATCATATG,0.565
15,CCTACTGGGCCGTTCAGAGGTCATTGATCATATG,2.48
16,TGTCAATGTTCAAAGGTAACGTAAGTATCCACAC,3.47
17,ATATGTAGGTTATCGGGTCATACAGTTTGCGCAT,6.2
18,ATATGTAGGTTACCTGGGGTCATTCAGACTAGGC,6.14
19,TAGCCTAGGTCATTCAGGGGCCAGCATAGAAAGC,2.62
20,AGTCAAAGTTGAGGACGAGGTAACGTAAAGCACG,1.74

row,Sequence,PBM binding z-score
1,ACTTACGGCTCAACGAGGTTATAGCACGCGTATA,-0.0206
2,CACACTAGGTCACAGAGGTCAAAGTCCGTGCGTA,7.9
3,TCTGCTAGGTCAACGTTGGTCAGCTAATCTGCTA,3.4
4,AGAATGAGGTTACTAAAGATCAGGGAAACGCTTG,1.58
5,TAGCCTAGGTCATTCAGGGGCAAGTATAGAAAGC,2.67
6,CCTTACGGGTCAAGGTTATAGCCCGGGTGGTACG,4.86
7,CCTTACGGGTTACTCCAGGTTATAGCATCGGAGT,0.711
8,TCTTGTAGATCGATAGAGGTTAAGAAAGTGCGCT,1.66
9,CCTTACGGGTCACTCCAGGTCATAGCATCGGAGT,4.54
10,ATATGTAGGTTAGCTGAGGTCATTCAGACTAGGC,4.91
11,TAGCCTAGTTCATGCGGGCCAGTATAGTGTCGGC,-0.0482
12,CAAAATAGGTCACCGGAAGGTCAAAGTCCGCATG,7.64
13,ATCGAAAGGTCGACCAGGTGAGTATACACCGTTT,3.34
14,GCTGCTAGGTCAACTGATGGTCATCTAAAGCTCG,3.32
15,CCTACTGGGCCAAAGGTGATTGATTCCAATGCTC,7.96
16,CAAACTAGGTCACAGTGGTCAAAGTCCGTGCGTA,6.97
17,ATATGTAGTTTATCGGGTCATTCAGTTTGCGCAT,2.34
18,CAAACTAGGTCACAAAAGGTCAAAGTCGAATGAC,8.38
19,TCTAGTTGGTCTAAGGTCACACACTCGAAATGCG,6.51
20,AATACAAGGTCATCGTAGGCCAGAGTACGCACAG,5.94
